Holding throughout (assay type): functional
Assay [1] addresses Solute carrier family 2, facilitated glucose transporter member 1 (Homo sapiens) (UniProt P11166). The assay is described as follows: ST_JUDE_LEISH: Cytotoxicity at 2uM final concentration against transgenic Leishmania Mexicana promastigotes LmGLUT1 that are glucose transport deficient and complemented with the human glucose transporter GLUT1. Activity is measured by DNA content using SYBR green in vitro.

The target in assay [2] is Hexose transporter 1 (Plasmodium falciparum) (UniProt O97467). The assay is described as follows: ST_JUDE_LEISH: Cytotoxicity at 2uM final concentration against transgenic Leishmania Mexicana promastigotes LmPfHT that are glucose transport deficient and complemented with the Plasmodium falciparum hexose transporter. Activity is measured by DNA content using SYBR green in vitro.

The target of assay [3] is Glucose transporter (Leishmania mexicana) (UniProt O61059). The assay is described as follows: ST_JUDE_LEISH: Cytotoxicity at 2uM final concentration against transgenic Leishmania Mexicana promastigotes LmGT2 that are glucose transport deficient and complemented with the L. Mexicana glucose transporter 2. Activity is measured by DNA content using SYBR green in vitro.

SMILES strings stand for the structures.

Chain of Solute carrier family 2, facilitated glucose transporter member 1 (Homo sapiens) (P11166 whole entry): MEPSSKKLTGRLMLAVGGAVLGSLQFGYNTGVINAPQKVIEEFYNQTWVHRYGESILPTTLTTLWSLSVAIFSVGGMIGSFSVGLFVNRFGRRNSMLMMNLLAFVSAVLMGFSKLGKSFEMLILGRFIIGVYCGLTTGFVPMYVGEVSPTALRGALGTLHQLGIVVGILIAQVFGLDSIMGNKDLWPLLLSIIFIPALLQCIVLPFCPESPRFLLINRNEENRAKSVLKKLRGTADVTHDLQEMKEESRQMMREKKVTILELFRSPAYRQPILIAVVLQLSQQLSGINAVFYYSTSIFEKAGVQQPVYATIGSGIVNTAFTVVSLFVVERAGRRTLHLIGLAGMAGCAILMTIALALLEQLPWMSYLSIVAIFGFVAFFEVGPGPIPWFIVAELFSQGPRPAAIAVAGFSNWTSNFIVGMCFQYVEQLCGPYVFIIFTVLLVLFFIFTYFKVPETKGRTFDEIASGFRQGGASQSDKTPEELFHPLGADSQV

Consider `O=C(Cc1cccc(OCCCN(Cc2cccc(C(F)(F)F)c2Cl)CC(c2ccccc2)c2ccccc2)c1)NCc1ccco1`, for which the inhibition is -1.28% in assay [1], 2.42% in assay [2] and -2.47% in assay [3].

Turning to `Cc1nc(N)nc(N)c1-c1ccc(Cl)c(Cl)c1`, the figures for the inhibition in assay [1], in assay [2] and in assay [3] were 6.9%, 5.53% and 5.34%, respectively.

As to `CC(C)n1ncc2c(C(=O)N3CCCCCC3)cc(-c3ccccc3)nc21`, the results for the inhibition in assay [1], in assay [2] and in assay [3] were -0.35%, -0.92% and -5.3%, respectively.

Turning to `COc1ccc2nccc([C@@H](O)CN3CCC(NCC4COc5ccccc5O4)CC3)c2c1` (some centres undefined), the inhibition in assay [1] is 7.53%; in assay [2], 8.69%; in assay [3], 1.37%.

Take `O=C(NC1CCN(c2ccnc3cc(Cl)ccc23)C1)c1ccc(C(F)(F)F)cc1` (centres undefined): the values for the inhibition in assay [1], in assay [2] and in assay [3] were 3.93%, 3.66% and 0.57%, respectively.

Regarding `Clc1ccc(-c2ccc(CNCCCN3CCCC3)cc2)cc1`, the figures for the inhibition in assay [1], in assay [2] and in assay [3] were 4.04%, 3.04% and 3.65%, respectively.

In the case of `Cc1ccc(Nc2nc(C)cc(N3CCN(CCc4ccccc4)CC3)n2)cc1`, the inhibition was 3.08% in assay [1], 3.31% in assay [2] and -1.99% in assay [3].

On to `CC(C)CN(c1nc(C(=O)NNC(=O)[C@H](CC2CC2)NC(=O)c2cc3cc(OCCN4CCCCC4)ccc3o2)cs1)C1CC1`, for which the inhibition in assay [1] was -3.13%; in assay [2], 0.58%; in assay [3], 0.46%.

With `Cc1[nH]cnc1Cc1ccc2c(c1O)c1ccccc1n2C`, the results for the inhibition in assay [1], in assay [2] and in assay [3] were 2.71%, -0.2% and -0.18%, respectively.

Turning to `c1ccc(C(c2cccs2)N2CCN(Cc3ccc(OCCCN4CCCCC4)cc3)CC2)cc1` (centres undefined), the inhibition in assay [1] came out at 7.65%; in assay [2], 6.22%; in assay [3], 5.51%.

With `COc1ccc(Cl)cc1NC(=O)CN(C)C(=O)c1cnn(-c2ccccc2)n1`, the figures for the inhibition in assay [1], in assay [2] and in assay [3] were 1.85%, -0.34% and 3.11%, respectively.

Turning to `COc1cccc(-c2ccc(C(=O)NC3CCN(Cc4ccc(N(C)C)cc4)CC3)s2)c1`, the inhibition was 2.66% in assay [1], 1.14% in assay [2] and -0.07% in assay [3].

`OCCn1c(CNCCCNc2nc3ccccc3[nH]2)cc2c(Cl)cc(Cl)cc21`: the inhibition was determined as 82% in assay [1], 88.2% in assay [2] and 80.5% in assay [3].

As to `O=C(/C=C/c1ccc(Cl)cc1)Nc1ccc2nc(CN3CCCC3)ccc2c1`, the results for the inhibition in assay [1], in assay [2] and in assay [3] were 5.3%, 6.73% and 5.54%, respectively.

`Cc1nc(C)c(-c2ccc(Oc3ccc(Cl)cc3)cc2)c(O)c1I`: the inhibition in assay [1] amounted to 2.9%; in assay [2] it was 0.57%; in assay [3] it was 0.03%.

Regarding `CC(C)CCCC(C)(C)NC[C@@H](O)[C@H](Cc1ccccc1)NC(=O)c1cc(NC(C)C)cc(N2CCCCS2(=O)=O)c1`, the inhibition in assay [1] is -0.83%; in assay [2], -1.58%; in assay [3], -3.27%.

As for `COc1cc2c(c(Cl)c1OC)CCN(C(=O)C(F)(F)F)CC2c1ccccc1` (centres undefined), the results for the inhibition in assay [1], in assay [2] and in assay [3] were 6.36%, 5.47% and 4.64%, respectively.

For `OCCN1CCN(C2Cc3ccc(F)cc3Sc3ccc(Cl)cc32)CC1` (centres undefined), the inhibition in assay [1] was 0.59%; in assay [2] it was -3.09%; in assay [3], 0.59%.

On to `OC1CCCN(Cc2ccc(-c3cccc(-c4nc5ccccc5[nH]4)c3)cc2)C1` (centres undefined), for which the inhibition in assay [1] worked out at 2.79%; in assay [2], 1.57%; in assay [3], 2.79%.

With `Cc1ccc(C(O)CNc2ccnc(Nc3cccc(-c4csc(C)n4)c3)n2)cc1` (centres undefined), the inhibition is -0.56% in assay [1], -1.05% in assay [2] and -1.54% in assay [3].

In the case of `COc1cc(CNC[C@@H](O)[C@H](Cc2ccccc2)NC(=O)c2cc(C3CCCC3)cc(N3CCCCS3(=O)=O)c2)cc(OC)c1`, the inhibition in assay [1] was found to be 5.15%; in assay [2] it was 5.6%; in assay [3], 6.05%.

Regarding `COc1ccc2nccc([C@@H](O)CN3CCC(NCCOc4c(C)cccc4F)CC3)c2c1`, the inhibition in assay [1] was determined as 5.89%; in assay [2], 3.49%; in assay [3], 4.05%.

In the case of `CC(C)(C)c1ccc(/C=C/C(=O)NCCCCCN2CCC(c3c[nH]c4ccccc34)CC2)cc1`, the inhibition in assay [1] was 4.78%; in assay [2] it was 4.13%; in assay [3], -1.25%.

As for `O=C(CNC(=O)c1ccc(O)cc1)Nc1cccc(-c2cccc(-c3nc4cc(C(F)(F)F)ccc4[nH]3)c2)c1`, the inhibition in assay [1] turned out to be 3.81%; in assay [2], 4.39%; in assay [3], 2.15%.

Consider `N#Cc1cc([N+](=O)[O-])ccc1-n1nc(-c2cccc(Cl)c2)n(Cc2ccco2)c1=S`, for which the figures for the inhibition in assay [1], in assay [2] and in assay [3] were 1.94%, 1.56% and -3.52%, respectively.

For `O=C(/C=C/c1ccc(Cl)c(Cl)c1)NCCCCCN1CCCC(CNS(=O)(=O)c2ccc(F)cc2)C1` (centres undefined), the inhibition in assay [1] was -1.15%; in assay [2] it was -0.91%; in assay [3] it was 1.39%.

For `O=C(/C=C/c1ccc(Cl)c(Cl)c1)NCCCCCN1CCC(NC(=O)Nc2cc(F)cc(F)c2)CC1`, the inhibition in assay [1] was -0.2%; in assay [2], 1.46%; in assay [3], 4.15%.

On to `COc1ccc(CNC(=O)Nc2cccc(-c3csc(NC(=N)N)n3)c2)cc1`, for which the inhibition in assay [1] is -2.22%; in assay [2], -0.98%; in assay [3], 1.03%.

On to `Cc1nn(CCOC(=O)NC(NCC2COc3ccccc3O2)C(Cl)(Cl)Cl)cc1[N+](=O)[O-]` (centres undefined), for which the values for the inhibition in assay [1], in assay [2] and in assay [3] were 0.33%, -0.07% and -1.73%, respectively.

With `CCN1CCN(CCNc2c3ccccc3nc3ccccc23)CC1`, the figures for the inhibition in assay [1], in assay [2] and in assay [3] were 83.5%, 80.6% and 79%, respectively.

`COc1cccc(NC(=O)c2cc(C(=O)Nc3cccc(OC)c3)cc([N+](=O)[O-])c2)c1`: the inhibition is 2.37% in assay [1], 3.98% in assay [2] and 1.08% in assay [3].

In the case of `CN(C)C1CCN(CC#Cc2cc3ncnc(Nc4ccc(OCc5cccc(F)c5)c(Cl)c4)c3s2)CC1`, the inhibition was found to be 1.79% in assay [1], 0.49% in assay [2] and 2.9% in assay [3].

For `CCc1cccc2c(C#N)cn(CC(=O)Nc3ccc(OC)cc3)c12`, the inhibition in assay [1] was 0.84%; in assay [2], 3.26%; in assay [3] it was 1.27%.

Broadly, the inhibition is the relative decrease from the control value, in per cent.

The values are drawn from ChEMBL document CHEMBL3433997, “St. Jude Leishmania screening dataset” (2016).
